ClpP mod: qHTS Assay for Activators of ClpP. ATP-dependent Clp protease proteolytic subunit (Bacillus subtilis (strain 168)), P80244. purified B. subtilis ClpP, FRET peptide cleavage, 20 min. Potency, µM (doses to about 57.5 µM), for the others: at the highest dose activity change, negative = active. actives 1.9% (n = 340,000); active means well fitted falling curve with a large enough effect; inconclusive means small, poorly fitted or top-dose-only effect; inactive means no such curve, though single readings can be large or run the other way; further: potency means the concentration at half of the fitted maximal effect; the source files actives as falling curves though it sought activators and does not explain the sign; nearly all actives have a fitted effect of over 65% in size
Target sequence (P80244 whole entry, looked up): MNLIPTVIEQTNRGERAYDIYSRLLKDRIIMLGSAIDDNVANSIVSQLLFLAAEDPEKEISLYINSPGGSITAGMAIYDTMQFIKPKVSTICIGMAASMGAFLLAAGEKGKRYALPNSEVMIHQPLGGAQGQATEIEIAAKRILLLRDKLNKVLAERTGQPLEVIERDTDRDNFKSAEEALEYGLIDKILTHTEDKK
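Purified B. subtilis ClpP, 10 microg/mL final in Tris/HCl pH8 with KCl, BSA, glycerol and Tween-20, cleaved an Abz/nitrotyrosine-quenched decapeptide. Fluorescence (ex 320, em 430) was read at 0 and 20 min at room temperature. Delta was normalized to 5.8 microM ADEP and DMSO/no-enzyme controls.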
N370S GC mod: N370S glucocerebrosidase modulation, Gaucher chaperone candidate; P04062; N370S GC spleen homogenate, 4MU-glucoside fluorescence; actives 0.092% (n = 330,000); AID 2101; Potency, µM (series often up to 59.4 µM), for the others: at the top dose activity change, negative = inhibition, hits mostly inhibitors;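 further: potency means the concentration at half of the fitted maximal effect; 0% = full enzyme activity and -100% = no enzyme basal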
CBFb-RUNX1 inh: blocks binding between human CBF-beta and RUNX1 | 230,000 tested, under 10 active | AID 1477 | AlphaScreen CBFb-His/RUNX1-biotin binding, biochemical | Potency, µM (titrated, usually from 59.8 µM), without a hit: at the highest dose activity, negative = inhibition, most hits filed as inhibitors; further: % of control where 0% means no effect
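His-tagged CBF-beta and biotinylated RUNX1 (30 nM each) were premixed 20 min at room temperature, exposed to compound for 15 min, then given nickel-chelate and streptavidin AlphaScreen beads (50 ng each). After 90 min, AlphaScreen signal was read.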
Glioma ERSR ind: ER stress response induction in glioma; U87-MG GRP78 promoter luciferase reporter, 16 h; AID 602332; actives 0.02% (n = 420,000); Potency, µM, for inactives: top-dose activation, usual class: activators; further: potency means the concentration at half of the fitted maximal effect; series mostly up to about 76 µM; % of control where 0% means no effect; nearly all actives have a fitted effect of over 35% in size
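ERSR induction read as luciferase luminescence (Bright-Glo, 10 min at room temperature) in stably transfected human U87-MG glioma cells exposed to compounds for 16 h, using GRP78 as sensor.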
Integrin act MD: integrin-mediated muscular dystrophy alleviation activation; alpha7betagal myoblasts, beta-gal FDG fluorescence, 48 h; Potency, µM (top dose mostly 38.3 µM), for the others: at the top dose activation, usual class: activators; actives 0.064% (n = 350,000); AID 624291;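 further: potency means the concentration at half of the fitted maximal effect; 100% = response of the positive control SU9516; nearly all actives have a fitted effect of over 60% in size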
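alpha7betagal+/- myoblasts (passage 13, 250/well) treated 48 h at 37C with compounds at 1:260 dilution of DMSO stock. Lysed, then beta-galactosidase activity read as FDG fluorescence (ex 480/em 540) after 30 min, with pre-read for autofluorescence.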
Anesthetic bind: candidate novel general anesthetic via apoferritin binding | Potency, µM (series often up to 77.5 µM), for inactives: at the top dose activity change, negative = displacement, hits mostly inhibitors | P02791 | apoferritin/1-aminoanthracene competitive binding, fluorescence | actives 0.074% (n = 350,000); further: potency means the concentration at half of the fitted maximal effect; on the % scale 0 is the no-effect control and ±100 the full control effect; nearly all actives have a fitted effect of over 20% in size
Target sequence (P02791 2-175 limits assumed): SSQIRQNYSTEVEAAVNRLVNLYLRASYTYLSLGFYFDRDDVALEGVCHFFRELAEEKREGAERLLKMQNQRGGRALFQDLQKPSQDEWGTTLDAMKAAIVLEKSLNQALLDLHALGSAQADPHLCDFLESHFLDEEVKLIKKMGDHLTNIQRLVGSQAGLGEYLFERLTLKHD
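Horse-spleen apoferritin (10 uM) in 50% saturated 1-aminoanthracene in PBS was incubated 10 min at room temperature with compound. Fluorescence (ex 380, em 535 nm) was normalized to free and bound 1-AMA, with concentration-response fitted by a four-parameter Hill equation.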
Numbers without * were called inactive; [ ] = dose if it differs, or a comment. The entries come from a sample that favours hits as a whole. Unless noted, the call rests on the fitted dose curve; in most records, active means well fitted curve in the direction sought with a large enough effect; inconclusive means small, poorly fitted or top-dose-only effect, or another doubt; inactive means no such curve, though single readings can be large; an effect the other way counts as inactive or inconclusive.

What do the screens show for `CC(C)c1c(C(=O)NCCN2CCOCC2)cnn1-c1nccc(-c2cccs2)n1`?
Glioma ERSR ind: -5.7%

Results for Cc1cccc(S(=O)(=O)c2c(N)n(/N=C/c3cccnc3)c3nc4ccccc4nc23)c1 ?
ClpP mod: 0.2%; N370S GC mod: 1.3%; CBFb-RUNX1 inh: 3.8%; Glioma ERSR ind: -3.5%; Integrin act MD: -3.3%; Anesthetic bind: -8.9%

Results for COc1cc2c(cc1NC(=S)Nc1cccc(C(F)(F)F)c1)oc1ccccc12 ?
ClpP mod: 31.6µM*; N370S GC mod: 7.1%; CBFb-RUNX1 inh: -9.0%; Glioma ERSR ind: -3.0%; Integrin act MD: -21.1%; Anesthetic bind: -18.3%

What do the screens show for `CS/C(=N\S(=O)(=O)c1cccs1)Nc1ccc(F)c(Cl)c1`?
ClpP mod: 20µM*; N370S GC mod: 0.9%; CBFb-RUNX1 inh: 1.2%; Glioma ERSR ind: -6.2%; Integrin act MD: 13.6%; Anesthetic bind: -15.5%

How did CC(C)C(=O)Nc1ccc2c(c1)C(=O)N(CCC(=O)O)C2=O do in these assays?
ClpP mod: 28.2µM*; N370S GC mod: -0.4%[2.35 µM]; CBFb-RUNX1 inh: 11.7%; Glioma ERSR ind: 2.3%; Integrin act MD: 13.7%; Anesthetic bind: 123.5%

Results for COc1cc2nc(N3CCCN(C)CC3)nc(N3CCN(C)CC3)c2cc1OC ?
ClpP mod: 3.8%

How did Nc1nc2c(nc(N3CCOCC3)n2COCCO)c(=O)[nH]1 do in these assays?
ClpP mod: 1.4%; Glioma ERSR ind: -2.0%

What do the screens show for `COc1ccc2nc(NC(=O)c3cccc(N4C(=O)CCC4=O)c3)sc2c1`?
ClpP mod: -2.4%; Glioma ERSR ind: -3.1%; Integrin act MD: -26.1%

How did CCOC(=O)Cc1c(C)c2c(O)cc(O)cc2oc1=O do in these assays?
ClpP mod: 25.1µM*; N370S GC mod: 6.2%; CBFb-RUNX1 inh: 7.1%; Glioma ERSR ind: -1.1%; Integrin act MD: 12.7%[7.66 µM]; Anesthetic bind: 459.4%

What do the screens show for `COC(=O)c1ccc2nc(Nc3nc4ccc(F)cc4s3)sc2c1`?
ClpP mod: 17.8µM*; N370S GC mod: inconclusive; CBFb-RUNX1 inh: 12.2%; Glioma ERSR ind: -15.5%; Integrin act MD: 12.2%; Anesthetic bind: 20.7%

How did COC(=O)c1cc(C(C)=O)c(C)[nH]c1=O do in these assays?
N370S GC mod: 5.0%; CBFb-RUNX1 inh: 3.3%; Glioma ERSR ind: -2.9%; Integrin act MD: -5.9%; Anesthetic bind: -0.3%

Results for O=C(Nc1ccc(/C=C/c2nc3ccccc3o2)cc1)c1cccc(C(F)(F)F)c1 ?
ClpP mod: 15.8µM*; N370S GC mod: -28.8%; CBFb-RUNX1 inh: 6.2%; Glioma ERSR ind: 11.5%; Integrin act MD: -18.2%; Anesthetic bind: -11.4%

What do the screens show for `C=C(c1ccccc1O)n1ccnc1`?
ClpP mod: 12.6µM*; N370S GC mod: -15.8%; Glioma ERSR ind: 8.0%; Integrin act MD: 4.5%; Anesthetic bind: -6.1%

How did COc1ccc(S(=O)(=O)c2c(N)n(Cc3ccco3)c3nc4ccccc4nc23)cc1 do in these assays?
ClpP mod: 15.8µM*; N370S GC mod: 27.2%; CBFb-RUNX1 inh: -7.4%; Glioma ERSR ind: -8.3%; Integrin act MD: -41.2%; Anesthetic bind: 80.6%

Results for COc1ccc(-c2nc(CS(=O)CC(=O)NCCc3ccccc3)c(C)o2)cc1OC (stereo not drawn) ?
ClpP mod: 15.8µM*; Glioma ERSR ind: 2.6%; Anesthetic bind: -4.4%

What do the screens show for `Cc1ccc2nc(SC(C)C(=O)NC3CCCc4ccccc43)[nH]c2c1` (stereo not drawn)?
ClpP mod: 25.1µM*; N370S GC mod: 8.3%; CBFb-RUNX1 inh: 2.3%; Glioma ERSR ind: -3.7%; Integrin act MD: -23.2%; Anesthetic bind: -15.6%

Results for COC(=O)C1C(=O)c2c([nH]c(C(=O)OCCOC(C)C)c2C)CC1C (stereo not drawn) ?
ClpP mod: 31.6µM*; CBFb-RUNX1 inh: -0.9%; Glioma ERSR ind: 0.2%; Integrin act MD: -13.5%; Anesthetic bind: -12.3%

Results for COc1ccc(CNC(=O)CN(c2ccc(OC)cc2)S(=O)(=O)c2c(C)[nH]c(=O)[nH]c2=O)cc1 ?
ClpP mod: -0.1%; N370S GC mod: inconclusive; Glioma ERSR ind: -4.8%; Integrin act MD: 25.8%; Anesthetic bind: -3.0%
